# Experimental data from PubChem BioAssay (NCI).
# This is part of a sample that, as a whole, favours compounds with a hit. Of some 79,000 tested, about 15% had one in any assay. Unmarked numbers belong to inactive results. Active and inactive are the calls of the source. No stated cut-off is given here; in the data, active means growth inhibition above about 70%; inactive means the rest.
# Tests used:
# [1] = NCI Yeast Anticancer Drug Screen. Data for the rad50 strain (AID 155);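 further: 0% = growth of vehicle-only cultures of the same strain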; settings: S. cerevisiae rad50 strain growth inhibition, stronger effect = higher value
# In short: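 Yeast carrying a defined DNA repair defect were exposed to test compounds, and growth was compared with vehicle-treated controls to give percent inhibition.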
# [2] = NCI Yeast Anticancer Drug Screen. Data for the mec2-1 strain (AID 157); settings: S. cerevisiae mec2-1 strain, stronger effect = higher value
# In short: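 Cells of the genetically defined mec2-1 yeast strain are incubated with test compound. Inhibition of growth is calculated against vehicle-treated controls.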
# [3] = NCI Yeast Anticancer Drug Screen. Data for the sgs1 mgt1 strain (AID 161);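 further: 0% = growth of cultures given vehicle only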; settings: S. cerevisiae sgs1 mgt1 strain, stronger effect = higher value
# In short: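 Inhibition of yeast growth, normalised to vehicle-treated controls, is reported for a strain bearing genetic alterations in DNA damage repair.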
# [4] = NCI Yeast Anticancer Drug Screen. Data for the cln2 rad14 strain (AID 165);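 further: 0% = growth equal to vehicle treated cultures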; settings: S. cerevisiae cln2 rad14 strain, stronger effect = higher value
# In short: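 The screen exposed genetically defined yeast (cln2 rad14) to test compounds and scored growth inhibition relative to vehicle-treated controls.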
# [5] = NCI Yeast Anticancer Drug Screen. Data for the bub3 strain (AID 167); settings: S. cerevisiae bub3 mutant strain, stronger effect = higher value
# In short: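 Compounds were applied to a genetically altered yeast strain carrying a cell-cycle control defect. Growth inhibition was scored against vehicle-treated controls.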
# [6] = NCI Yeast Anticancer Drug Screen. Data for the mlh1 rad18 strain (AID 175); settings: S. cerevisiae mlh1 rad18 strain growth inhibition, stronger effect = higher value
# In short: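 Compound-treated yeast growth, normalised to vehicle controls. Strain bears defined DNA repair mutations.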
# [7] = at 5.0 µM (retest, dose inferred, filed as 0.5)
# [8] = at 50.0 µM (retest, dose inferred, filed as 5.0)
Compound,"growth inhibition [1, 7]","growth inhibition [1, 8]",growth inhibition ([1]; at 50.0 µM),"growth inhibition [2, 7]","growth inhibition [2, 8]",growth inhibition ([2]; at 50.0 µM),"growth inhibition [3, 7]","growth inhibition [3, 8]",growth inhibition ([3]; at 50.0 µM),"growth inhibition [4, 7]","growth inhibition [4, 8]",growth inhibition ([4]; at 50.0 µM),"growth inhibition [5, 7]","growth inhibition [5, 8]",growth inhibition ([5]; at 50.0 µM),"growth inhibition [6, 7]","growth inhibition [6, 8]",growth inhibition ([6]; at 50.0 µM)
O=C(/C=C/c1cc(O)c(O)cc1O)OCCc1ccccc1,17%,50%,47.1%,16%,61%,75.5% (active),20%,64%,69.8%,32%,33%,53.7%,25%,68%,66%,21%,75% (active),68.5%
O=C1c2ccccc2-c2cc3ccccc3nc21,28%,89% (active),72.7% (active),21%,70% (active),60.8%,15%,67%,48.2%,23%,73% (active),62.4%,15%,73% (active),61.3%,–,–,–
COC(=O)CCN1c2ccccc2Sc2ccccc21,-14%,38%,48.8%,-23%,21%,23.1%,-13%,30%,47.5%,31%,42%,23.4%,16%,62%,12.1%,-15%,49%,64.7%
COc1cc2c(cc1OC)C(C)N(C)c1c-2c(OC(C)=O)cc2cc(OC)c(OC)cc12 (stereo not drawn),2%,52%,82.5% (active),-4%,64%,87.4% (active),-4%,67%,64.2%,-8%,49%,19.6%,-4%,72% (active),42.2%,–,–,–
Cn1cnc([N+](=O)[O-])c1Sc1nnnn1-c1ccccc1,53%,86% (active),82% (active),29%,70% (active),75.8% (active),47%,71% (active),68.7%,32%,51%,36.1%,42%,75% (active),80.8% (active),60%,91% (active),80.5% (active)
CC1=C(C(=O)Nc2ccccc2)C(c2cc(Cl)cc(Cl)c2)C(C(=O)Nc2ccccc2)=C(C)N1,2%,2%,87% (active),19%,19%,85.5% (active),11%,11%,83% (active),5%,5%,63.1%,-11%,-11%,63.4%,–,–,–
O=C(CCl)N1CCN(C(c2ccccc2)c2ccccc2)CC1,6%,96% (active),95% (active),12%,95% (active),85.8% (active),9%,97% (active),97.8% (active),12%,91% (active),81.2% (active),13%,97% (active),95.5% (active),–,–,–
C=C1CC23CCC4C(C)(C(=O)O)CCCC4(C)C2CCC1C3 (stereo not drawn),27%,98% (active),90.5% (active),40%,98% (active),91% (active),18%,97% (active),90% (active),19%,97% (active),87.2% (active),13%,97% (active),89.3% (active),49%,98% (active),82% (active)
Nc1ccc(C(=O)/C=C/c2ccccn2)cc1,3%,45%,8.2%,-6%,64%,31.4%,1%,60%,17.8%,9%,38%,17.6%,-1%,79% (active),66.8%,6%,82% (active),27.9%
O=C(O)c1cc2oc(-c3ccccc3)cc2[nH]1,-11%,71% (active),72.5% (active),-8%,71% (active),88.7% (active),7%,74% (active),47.9%,-32%,34%,69.8%,-14%,51%,83.8% (active),-9%,80% (active),87.3% (active)
CCCCCCCCCCCC(O)CN1CCOCC1 (stereo not drawn),49%,1%,98.4% (active),46%,9%,97.5% (active),49%,-2%,43.8%,46%,8%,91.5% (active),57%,31%,98.8% (active),–,–,–
